24 sequences from the OligoGym collection can be followed below.
Also: reference of the scale not given here.

For the test, the target named is CPD. In words: pooled miR-30 sensor sort-seq; sequence = guide strand. The settings on record: shRNA.
Regarding TATTCTTGCAAGGTCTACCTTG, the sensor-assay potency score (higher = more potent) is -0.366.

Regarding TTAGGTATAGCAACTGTGCTAG, the sensor-assay potency score (higher = more potent) turned out to be 0.733.

On to TTAGTGATCTTCGATTCTGTTC, for which the sensor-assay potency score (higher = more potent) was -0.307.

Regarding TTGAAGTACAGTCTTTCTCTTG, the sensor-assay potency score (higher = more potent) is -0.337.

TTTGTTTGTAAATAGTTCCAGT: the sensor-assay potency score (higher = more potent) was 0.147.

Take TTGGAACACAGCATCATCTGGT: the sensor-assay potency score (higher = more potent) is 0.644.

TATTTGTGAAGTCTGTATCCAA returned a sensor-assay potency score (higher = more potent) of 0.0284.

Take TTGTAAATAGTTCCAGTCCTGC: the sensor-assay potency score (higher = more potent) was -0.512.

In the case of TTTTGCTTGGTACTTATGCTGG, the sensor-assay potency score (higher = more potent) was -0.405.

TTGTTTGTACCTTTATTCCTTC: the sensor-assay potency score (higher = more potent) is -0.441.

For the sequence TAGTGTTATGAACCAAATCTGT, the sensor-assay potency score (higher = more potent) was -0.534.

On to TTGATTGAGCAGATGCACCAAA, for which the sensor-assay potency score (higher = more potent) was -0.419.

As to TTGACAGTCACATTCTTGGTAA, the sensor-assay potency score (higher = more potent) was -0.225.

The sequence TTGATTCATTGTTTGAATCTGT showed a sensor-assay potency score (higher = more potent) of 0.522.

The sequence ATAGGTGACACTATAATCCTTC registered a sensor-assay potency score (higher = more potent) of 0.621.

On to TTAGGATACATATTCTTGCAAG, for which the sensor-assay potency score (higher = more potent) is -0.612.

For TTTGTAAGTAGTCACTGGGTGA, the sensor-assay potency score (higher = more potent) is -0.0209.

The sequence TTTCACTCCAATGTGAACCTTT registered a sensor-assay potency score (higher = more potent) of 0.41.

TTCAACAGCAGTTCTCTTCCAA showed a sensor-assay potency score (higher = more potent) of 0.56.

For the sequence TTCATTAGGATACATATTCTTG, the sensor-assay potency score (higher = more potent) was -0.698.

For the sequence TTACACTTATTGAATCTCCTTC, the sensor-assay potency score (higher = more potent) amounted to 0.411.

As to TTTGTTGGAACACAGCATCATC, the sensor-assay potency score (higher = more potent) is -1.01.

Sequence TTGCGTAGGATCTGTGATCTGA came in with a sensor-assay potency score (higher = more potent) of 1.11.

TAGCAGTTGATACAGCCTCTGT: the sensor-assay potency score (higher = more potent) is -1.16.
